PubChem BioAssay (NCATS)
Records with an inconclusive call do not appear. Unmarked numbers belong to inactive results. Calls come from the whole dose curve; as a rule, active = well fitted inhibition curve with a large enough effect; inconclusive = small, poorly fitted or top-dose-only effect; inactive = no such curve, though single readings can be large or run the other way.

Experiment: Tertiary RLuc qRT-PCR qHTS assay for Zika virus inhibitors (AID 1347169); note: top concentration of the series differs between compounds; nearly all actives have a fitted effect of over 55% in size
Conditions: infected Vero cells, reporter luminescence, 48-72 h; series mostly up to 45.9 µM; activity change, negative = inhibition: at the top concentration
Method in brief: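 Orthogonal cell-based infection assay using recombinant ZIKV-RLuc (Cambodian) in Vero cells; compound added prior to virus at MOI 1-2. Incubation lasts 48-72 hrs at 37 degrees C before live-cell Renilla substrate is added and luminescence measured.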
% is set by controls: 0 for no effect and ±100 for the full control effect.

SMILES | activity change, negative = inhibition
CC(=O)c1c(C)cc(O)cc1O[C@@H]1O[C@H](CO)[C@@H](O)[C@H](O)[C@H]1O | 29.1% [at 26.6 µM]
OC[C@H]1O[C@@H](Oc2ccc(O)c3cccc(O)c23)[C@H](O)[C@@H](O)[C@@H]1O | -0.861% [at 26.6 µM]
CC1C/C=C/C=C\CCCCC(O)C/C=C/C(=O)O1 (stereo not given) | -19.8%
Cc1nn(C)c(COc2ccc(N3CCN(S(=O)(=O)N(C)C)CC3)cc2)c1-c1cccc2c(CCCOc3cccc4ccccc34)c(C(=O)O)n(CCN3CCOCC3)c12 | -29.9%
CC1(C)CC[C@]2(C(=O)O[C@@H]3O[C@H](CO)[C@@H](O)[C@H](O)[C@H]3O)CC[C@]3(C)C(=CCC4[C@@]5(C)C[C@@H](O)[C@H](O)[C@@](C)(CO)C5CC[C@]43C)C2C1 (stereo not given in full) | 5.17% [at 14.8 µM]
CCCCS(=O)(=O)Nc1ncnc(OCCOc2ncc(Br)cn2)c1-c1ccc(Br)cc1 | -38.2%
C=C1CC23CCC4[C@@](C)(CCC[C@@]4(C)C(=O)O)C2CCC1C3 (stereo not given in full) | 50.9%
NCc1ccc(OCCCc2sc(-c3ccc4c(c3)/C(=N/Nc3nc5ccccc5s3)CCC4)nc2C(=O)O)cc1 | 17.1%
CC(C)(O)/C=C1/C(=O)C(C)(C)C(=O)C(C)(C)C1(O)O[C@@H]1O[C@H](COC(=O)c2cc(O)c(O)c(O)c2)[C@@H](O)[C@H](O)[C@H]1O (stereo not given in full) | -26.7% [at 14.8 µM]
CC(C)(O)C1CC=C(C(=O)OCC2OC(Oc3c(O)cc(C(=O)O)cc3O)C(O)C(O)C2O)CC1 (stereo not given) | -57.9% [at 26.6 µM]
